# Activity calls are given as the source filed them. The calls were made as follows: active = hit-call score of the fitted dose curve at least 0.9, where 1 is the maximum; inactive = score below 0.9.
# Target: human Leukotriene Receptor CysLT1, CYSLTR1 (gene 10800) (UniProt Q9Y271)
# Test: ERF_FR_GPCR_hCYSLTR1: Eurofins (ERF) G Protein-Coupled Receptor (GPCR) Radioligand Binding LeadHunter Assay for human Leukotriene Receptor CysLT1 Agonism
# Procedure: ERF_FR_GPCR_hCYSLTR1 is a biochemical, single-readout assay that uses extracted gene-proteins in a cell-free assay. Measurements were taken 1 hour after chemical dosing in a 96-well plate. See CysLT1 Human Leukotriene GPCR Binding (Agonist Radioligand) Assay, Cerep.ERF_FR_GPCR_hCYSLTR1 is an assay component calculated from the ERF_FR_GPCR_hCYSLTR1 assay. It is designed to measure radioligand binding using a type of binding reporter as detected by scintillation counting with radiometry technology.Data from the assay component ERF_FR_GPCR_hCYSLTR1 was analyzed at the assay endpoint, ERF_FR_GPCR_hCYSLTR1, in the positive analysis fitting direction relative to DMSO as the negative control and baseline of activity. Using a type of binding reporter, gain-of-signal activity can be used to understand changes in binding as they relate to gene CYSLTR1. To generalize the intended target to other relatable targets, this assay endpoint is annotated to the gpcr intended target family, where the subfamily is leukotriene.
# Human cells are incubated for 60 minutes at room temprature with [3H]LTD4 ligand (0.3 nM) and leukotriene D4 as control inhibitor.Test Sample Requirements: Minimum for 1) Screen: 60 ul of 10 mM stock -OR- 1 mg (pre-weighed) for 10 uM final testing. 2) Dose Response: 90 ul of 10 mM stock -OR- 1 mg (pre-weighed) for a top concentration at 10 uM.
# Sequence of human Leukotriene Receptor CysLT1, CYSLTR1 (gene 10800) (Q9Y271 whole entry, looked up): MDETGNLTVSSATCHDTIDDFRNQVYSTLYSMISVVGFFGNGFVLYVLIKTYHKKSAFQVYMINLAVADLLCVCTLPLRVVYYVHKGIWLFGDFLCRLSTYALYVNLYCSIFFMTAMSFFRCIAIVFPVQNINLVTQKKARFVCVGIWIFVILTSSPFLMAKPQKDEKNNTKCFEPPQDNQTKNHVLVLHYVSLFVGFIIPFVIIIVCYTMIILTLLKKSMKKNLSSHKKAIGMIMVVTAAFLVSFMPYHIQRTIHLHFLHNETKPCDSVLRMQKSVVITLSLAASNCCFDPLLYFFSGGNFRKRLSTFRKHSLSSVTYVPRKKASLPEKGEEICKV
row,Compound,AC50
1,O=C(/C=C/c1ccc(O)cc1)CC(=O)/C=C/c1ccc(O)cc1,5 µM (active)

# From PubChem BioAssay AID2284157 (EPA ToxCast)
